# From PubChem BioAssay
# Rows were chosen to be rich in hits. Some 0.64% of all compounds tested hit in one or more screens of this group.
# EPAC2 antag: qHTS for Antagonist of cAMP-regulated guanine nucleotide exchange factor 2 (EPAC2): primary screen | Rap guanine nucleotide exchange factor 4 (Homo sapiens), Q8WZA2 | EPAC2 GEF exchange of Rap1B-BODIPY-GDP, fluorescence | Potency, µM (top dose mostly 114 µM), without a hit: at the highest dose activity, negative = inhibition, hits mostly inhibitors | hit rate 0.18% among 360,000 | AID 720708, 2013; further: potency means the concentration at half of the fitted maximal effect; on the % scale 0 is the no-effect control and ±100 the full control effect; nearly all actives have a fitted effect of over 45% in size
# IL2 activator: qHTS of IL-2 Activators. IL-2 activation reporter assay, cell-based qHTS; stimulated with anti-CD3/CD4/CD28 beads; in transgenic mouse T cells. activation, % (series mostly up to about 46 µM). hit rate 0.065% among 360,000; in the data active means activation above about 50%; inconclusive means mostly about 30% to 49%; further: 0% is about no effect
#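 Unstimulated transgenic mouse T cells preincubated 60 min with compound, then stimulated with anti-CD3/anti-CD4-coated beads plus anti-CD28 for 18 h at 37 degrees C. IL-2 response read as EGFP and DsRed fluorescence by plate cytometry.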
# EPAC2 agonist: qHTS for Agonist of cAMP-regulated guanine nucleotide exchange factor 4 (EPAC2): primary screen | Potency, µM (titrated, usually from 154 µM), without a hit: at the top dose activation, most hits filed as activators | Rap guanine nucleotide exchange factor 4 (Homo sapiens), Q8WZA2 | hit rate 0.079% among 360,000 | EPAC2 activation, biochemical qHTS; response scale: 100% = 6.5 mM cAMP response; further: potency means the concentration at half of the fitted maximal effect; nearly all actives have a fitted effect of over 50% in size
#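 Nucleotide exchange monitored as fluorescence drop when BODIPY-GDP leaves Rap1B. Reaction: 100 nM EPAC2, 250 nM RAP1B-BODIPY-GDP, 50 uM GDP, room temperature, kinetic read over 30 min. Activity expressed relative to 6.5 mM cAMP.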
# PKM2 act: qHTS Assay for Activators of Human Muscle isoform 2 Pyruvate Kinase. Pyruvate kinase PKM (Homo sapiens), P14618. purified PKM2, Kinase-Glo ATP luminescence, activation; response scale: 0% is enzyme alone, no compound. Potency, µM (series often up to 57.5 µM), for the others: at the top dose activation, actives largely listed as activators. hit rate 0.34% among 260,000; further: potency means the concentration at half of the fitted maximal effect; on the % scale 0 is the no-effect control and ±100 the full control effect; nearly all actives have a fitted effect of over 55% in size
#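 hPK-M2, >95% pure; 0.1 mM ADP / 0.5 mM PEP final; imidazole pH7.2 buffer w/ 7 mM MgCl2, 50 mM KCl; 1 h RT; Kinase-Glo lum. Intermediate enzyme activity for dual inhibitor/activator qHTS.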
# EPAC1 antag: qHTS for Antagonist of cAMP-regulated guanine nucleotide exchange factor 3 (EPAC1): primary screen | Rap guanine nucleotide exchange factor 3 (Homo sapiens), O95398 | EPAC1 GEF assay, Rap1b-BODIPY-GDP exchange fluorescence | Potency, µM (series often up to 115 µM), for the others: top-dose activity change, negative = inhibition, most hits filed as inhibitors | hit rate 0.14% among 360,000 | AID 720709, 2013;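 further: potency means the concentration at half of the fitted maximal effect; plate controls were vehicle for no effect and positive control for full effect; nearly all actives have a fitted effect of over 50% in size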
# EPAC1 ag: qHTS for Agonist of cAMP-regulated guanine nucleotide exchange factor 3 (EPAC1): primary screen | EPAC1 agonist qHTS, biochemical assay; response scale: 100% = response to 6.5 mM cAMP | hit rate 0.073% among 360,000 | Rap guanine nucleotide exchange factor 3 (Homo sapiens), O95398 | AID 720707, 2013 | Potency, µM (top dose mostly 154 µM), inactives show top-dose activation, most hits filed as activators; further: potency means the concentration at half of the fitted maximal effect; nearly all actives have a fitted effect of over 60% in size
#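 Nucleotide exchange assay: 100 nM EPAC1 with 250 nM Rap1B loaded with BODIPY-GDP and 50 uM GDP, room temperature. Fluorescence (480/540 nm) read every 5 min for 30 min; signal change normalized to 6.5 mM cAMP as full agonist.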
# Numbers without * were called inactive; ? = inconclusive; · = not tested or not shown; [ ] = dose if it differs, or a comment. Unless noted, the call rests on the fitted dose curve; in most records, active means well fitted curve in the direction sought with a large enough effect; inconclusive means small, poorly fitted or top-dose-only effect, or another doubt; inactive means no such curve, though single readings can be large; an effect the other way counts as inactive or inconclusive.
SMILES,EPAC2 antag,IL2 activator,EPAC2 agonist,PKM2 act,EPAC1 antag,EPAC1 ag
COc1ccccc1-c1cc(NC=O)c2ncc(-c3cccc(C(F)(F)F)c3)n2c1,-22.5%,-0.9,-3.4%,·,-7.9%,4.0%
COc1ccc(S(=O)(=O)c2c(N)n(Cc3ccco3)c3nc4ccccc4nc23)cc1,0.4%,-0.5,6.0%,28.2µM*,?,6.5%
O=C(OCCN1C(=O)c2cccc3c(N4CCOCC4)ccc(c23)C1=O)c1cc(Cl)cc(Cl)c1,·,·,·,-0.9%,·,·
CCN1CCc2c(sc(NC(=O)c3ccc(S(=O)(=O)N(C)c4ccccc4)cc3)c2C(=O)NC)C1,18.4%,-0.8,100µM*,-3.3%,7.0%,8.3%
FC(F)(F)c1ccccc1Cc1c(-c2ccc(Cl)cc2)nc2ccc(Cl)cn12,56.2µM*,-0.4,-0.3%,·,-19.7%,8.1%
CCOc1ccc(NC(=NCc2ccc3c(c2)OCO3)SC2CC(=O)N(c3ccc(OCC)cc3)C2=O)cc1 (configuration not stated),-8.8%,0.7,8.5%,7.2%,-4.7%,-3.7%
O=[N+]([O-])c1cccc(Cl)c1NCCNS(=O)(=O)c1ccc(Cl)cc1,-7.2%,-2.7,12.9%,23.1%,-6.5%,1.0%
N#CC(C#N)=C1c2cc(S(=O)(=O)NCCO)ccc2-c2ccc(S(=O)(=O)NCCO)cc21,-12.1%,3.2,-3.4%,1.26µM*,-6.0%,-2.0%
O=C1CN(S(=O)(=O)c2ccccc2)CCN1S(=O)(=O)c1ccccc1,-2.0%,-2.5,-0.1%,4.47µM*,1.4%,10.5%
O=C1CC(=O)N(Cc2ccco2)C(=S)N1,13.9%,-1.2,5.5%,-1.0%,44.7µM*,4.4%
COc1ccc(-c2noc(N3CCC(C(=O)Nc4ccccc4Cl)CC3)n2)cc1,8.6%,-0.8,4.5%,-24.1%,-8.2%,-17.3%
N#Cc1cc(Sc2ccccn2)c(Sc2ccccn2)cc1C#N,-1.7%,-0.7,-3.5%,1.1%,-11.1%,6.6%
CCc1cc2c(N=Nc3c(O)[nH]c4ccccc34)ncnc2s1,-4.4%,68.0*,-2.2%,-7.7%,12.2%,8.7%
COc1ccc(N2C(=O)CC(Sc3nnnn3-c3ccc(F)cc3)C2=O)cc1 (configuration not stated),5.4%,-0.8,-0.3%,28.2µM*,-10.7%,6.6%
CCC(C)C(=O)Nc1nnc(CCc2ccccc2)s1 (configuration not stated),-1.9%,0.2,-3.5%,1.8%,-0.5%,-6.2%
O=c1[nH][nH]c(-c2ccccc2O)c1C(C[N+](=O)[O-])c1ccc(Br)cc1 (configuration not stated),11.2µM*,-1.0,-8.7%,-0.1%,17.1%,-13.0%
COc1ccc(C2CC(c3cccs3)=NN2c2ccc(C=O)cc2)cc1 (configuration not stated),22.0%,4.2,13.5%,-3.0%,108.5%,89.1µM*
O=C(O)C1C2C=CC(C2)C1C(=O)Nc1ccc(Cl)c(Cl)c1 (configuration not stated),-1.0%,-4.3,-0.2%,1.0%[11.5 µM],2.7%,1.5%
CCCn1c(SCC(=O)NCCCN2CCCC2=O)nc2ccccc2c1=O,-1.9%,-0.8,2.2%,·,-21.7%,-4.6%
COC(=O)[C@@]1(Cc2ccc(OC)cc2)[C@H]2c3cc(C(=O)N(C)C)n(Cc4ccc(C)o4)c3C[C@H]2CN1C(=O)c1ccccc1,·,·,·,8.91µM*,·,·
Cc1ccc([C@H]2C(C(=O)O)=CC[C@@H](c3cccs3)N2S(=O)(=O)c2ccc(C)cc2)cc1,-29.6%,1.3,4.4%,·,-14.1%,-3.8%
CSc1nnc(NC(=O)c2cccc(S(=O)(=O)N3CCOCC3)c2)s1,0.7%,-2.7,-5.5%,6.6%,7.4%,0.7%
COC(=O)[C@@]1(Cc2ccc(F)cc2)[C@H]2c3cc(C(=O)N4CCCC4)n(Cc4ccc(C)o4)c3C[C@H]2CN1C(=O)c1ccccc1,-13.8%,-0.7,3.1%,12.6µM*,-17.5%,-0.8%
CC(=O)N(C(C)=O)N1C(=O)c2cccc3c(N4CCOCC4)ccc(c23)C1=O,38.4%,-0.5,-105.5%,0.7%,?,112µM*
Cc1ccc([C@@H]2CC=C(C(=O)O)[C@H](c3ccc(Br)cc3)N2S(=O)(=O)c2ccc(C)cc2)cc1,?,-0.6,-1.6%,·,-16.0%,-20.6%
SMILES,EPAC2 antag,IL2 activator,EPAC2 agonist,PKM2 act,EPAC1 antag,EPAC1 ag
COc1ccc(CCNC(=O)CCCn2nc(C)c([N+](=O)[O-])c2C)cc1OC,2.5%,0.2,8.3%,-3.8%,1.4%,11.0%
O=C(Nc1cccc(Oc2ccccc2)c1)c1ccc(-n2cncn2)c2ccoc12,3.0%,2.3,9.3%,·,-5.8%,8.8%
O=C(C=Cc1ccccc1)c1c[nH]c2ccccc2c1=O,-0.7%,-0.7,3.8%,·,79.4µM*,0.4%
COC(=O)CCC(=O)N1CCc2cc(S(=O)(=O)N3CCc4ccccc43)ccc21,-3.5%,-1.2,8.9%,12.6µM*,-5.4%,13.2%
CCOc1ccc2oc(C(=O)N(C)CC(=O)Nc3ccc(OCC)c(OCC)c3)c(C)c2c1,-12.2%,-0.7,-0.6%,·,-11.1%,56.2µM*
CC(=O)NC(Cc1cccc(F)c1)C(=O)NC1CCN(C(=O)Nc2ccc(C)cc2)CC1 (configuration not stated),-5.6%,7.1,6.6%,·,-8.9%,-5.4%
C=CCN1C(=O)/C(=C/c2ccc(OC(C)=O)c(OCC)c2[N+](=O)[O-])SC1=S,-28.9%,-1.5,12.7%,6.7%,70.8µM*,-0.4%
Cc1nc2sccn2c(=O)c1S(=O)(=O)Nc1cccc(Cl)c1C,-10.0%,-3.4,6.6%,7.08µM*,-7.0%,-4.2%
CCc1ccc([C@@H]2CC=C(C(=O)O)[C@H](c3ccccc3)N2S(=O)(=O)c2ccc(C)cc2)cc1,-17.1%,-1.5,4.0%,·,-8.1%,-20.4%
O=C(O)CN1C(=O)/C(=C\c2cccc(OCc3ccc(F)cc3)c2)SC1=S,?,-1.5,-6.3%,·,-23.8%,-1.8%
CCOCC(=O)Nc1ccc([N+](=O)[O-])cc1C,-6.7%,-1.4,9.9%,-1.7%,5.9%,7.2%
O=C1CC(=O)N(Cc2ccco2)C(=O)N1,?,2.0,1.9%,3.0%,?,19.8%
Nc1nc(N)n(-c2ccccc2)c(=Nc2ccccc2)n1,0.0%,-0.4,7.3%,·,9.3%,11.8%
O=C(O)c1cc(N2N=C(C(F)(F)F)/C(=C/C=C/c3ccco3)C2=O)ccc1Cl,?,1.1,13.9%,2.4%,35.5µM*,-0.5%
CCOC(=O)N1CCN(C(=O)CCN2C(=O)/C(=C\c3ccc(OC)c(OC)c3)SC2=S)CC1,28.2%,93.4*,23.8%,·,9.4%,18.4%
